FMDV FLuc: antivirals against foot and mouth disease virus; FMDV antiviral cell assay, firefly luciferase signal; Potency, µM (series often up to 57.5 µM), most hits filed as inhibitors; 0.23% of 120,000 active; AID 1745856; note: nearly all actives have a fitted effect of over 60% in size
FMDV Renilla: shows antiviral activity in FMDV Renilla assay | FMDV replicon cells, Renilla luciferase signal | Potency, µM (highest dose often 57.5 µM), most hits filed as inhibitors | 0.32% of 120,000 active | AID 1745857; note: nearly all actives have a fitted effect of over 55% in size
Numbers stand for hits; . = inactive; ? = inconclusive; [ ] = remark or other dose. An excerpt weighted towards active compounds, which were near 0.51% of everything screened. Calls come from the whole dose curve.

SMILES | FMDV FLuc | FMDV Renilla
N#C/C(=C/C1=Cc2cc(Cl)ccc2OC1)c1nc2ccccc2[nH]1 | . | .
Cn1c(=O)c2c(nc(NCCO)n2Cc2cccc(C(F)(F)F)c2)n(C)c1=O | ? | 10µM
Cc1ccc(/C=C(/C#N)C(=O)Nc2cccc3ncccc23)cc1 | . | .
Cc1ccc(OCC(O)Cn2c(N)nc3c2c(=O)n(C)c(=O)n3C)cc1 (stereo unspecified) | . | .
COc1ccc(NC(=O)c2c(NCc3cccs3)sc3c2CCCCC3)c(OC)c1 | . | .
Cc1cc2ccccc2n1-c1ccc(C(=O)N2CCC(C(=O)NCc3ccccc3Cl)CC2)s1 | . | .
CN(Cc1cccs1)C(=O)CCl | ? | 28µM
CCCNC(=O)C(C)Sc1nc(CCC)cc(=O)[nH]1 (stereo unspecified) | . | .
CCOC(=O)Cc1ccc(NC(=O)n2ncc3cc(Cl)ccc32)cc1 | 7.9µM | .
CCOc1cc(/C=C/c2nc3ccc(OC)cc3s2)ccc1O | . | .
COc1ccc2c(COC(=O)CCCN=C3NS(=O)(=O)c4ccccc43)cc(=O)oc2c1 | . | .
Cc1cc(C)cc(NC(=O)C2CCCN2S(=O)(=O)c2ccc3c(c2)CCCC(=O)N3)c1 (stereo unspecified) | . | ?
C#CCN(CC(=O)NC(=O)NCC)C1CCCCC1 | . | .
O=C(CN1CCN(c2ccc(C(F)(F)F)cn2)CC1)NC1CCCCC1 | 28µM | ?
CCCCCCc1ccc(C(=O)Oc2ccc(Cl)cc2)cc1 | . | .
Cc1ccc2c(C=O)c(C)[nH]c2c1 | . | .
COc1cc(/C=C/c2nc3cc(Cl)ccc3o2)cc(OC)c1OC | . | .
Cc1ccc2c(CN3CCN(C(=O)c4cccc(F)c4)CC3)cc(=O)oc2c1 | . | .
O=C(O)c1ccc(-c2ccc(CO)o2)cc1 | . | .
Cc1ccc2c(c1)-c1nc(SCC(=O)Nc3cc(F)ccc3C)ncc1S(=O)(=O)N2C | . | .
CNC(=O)c1ccc2c(c1)NC(=O)CCS2 | . | .[1.06 µM]
CC(C)CCNC(=S)NCc1ccco1 | . | .
O=C(c1cccc2ccccc12)N1CCN(Cc2c[nH]c3ccccc23)CC1 | . | .
COc1ccc(-c2nc(SCc3cc(=O)c4cccc(Cl)c4[nH]3)n[nH]2)cc1 | ? | 11µM
CC(C)Cn1c(SCC(=O)c2ccc(C#N)cc2)nnc1-c1ccccc1 | . | .
SMILES | FMDV FLuc | FMDV Renilla
CC(OC(=O)C1=CN2CCS(=O)(=O)N=C2C=C1)C(=O)Nc1ccccc1 (stereo unspecified) | . | .
CC(NC(=O)c1ccccc1NC(=O)c1nn(C)c(=O)c2ccccc12)c1ccccc1 (stereo unspecified) | 3.5µM | 4.5µM
CCN(CC)C(=S)SC(C(=O)c1ccccc1)c1ccccc1 (stereo unspecified) | . | .
COc1ccc2c(c1)c(C(C)=O)c(C)n2Cc1ccccc1 | 20µM | ?
CCOc1ccc(CCNc2ncnc3onc(C)c23)cc1OCC | 3.2µM | 2.5µM
O=C(Nc1cccc(C(F)(F)F)c1)C(=Cc1cccc(Oc2ccccc2)c1)C(=O)Nc1cccc(C(F)(F)F)c1 | 4.47µM | 3.98µM
O=C1CCC/C(=N/NC(=O)c2ccc(Cl)cc2)C1 | . | .
O=C(CCCc1c[nH]c2ccccc12)Nc1cccc2cnccc12 | ? | 11µM
Cc1ccc2oc(C(=O)N3CCC(c4nc5ccccc5s4)CC3)c(C)c2c1 | . | .
CN1CCc2c(sc3ncn4nc(CSc5nc6ccccc6o5)nc4c23)C1 | . | .
Cc1nc(/C=C/c2ccc(Cl)cc2)sc1C(=O)O | 0.89µM | .
CCCCCOc1ccc(C(=O)O)cc1 | . | .
N#Cc1ccc(Oc2ccc(Cl)c(Oc3ccc(C#N)c(C#N)c3)c2)cc1C#N | ? | 2.51µM
S=c1sc(SCc2ccccc2)c(SCc2ccccc2)s1 | ? | .
N#CC1=C(N)OC(c2ccccc2)=C(C(=O)c2ccccc2)C1c1ccccc1 (stereo unspecified) | . | .
COc1ccc(OC)c(NC(=O)c2ccc(-c3nc(COc4ccccc4)c(C)o3)cc2)c1 | . | .
Cc1nc2cc(-c3ccccc3)nn2c(C)c1CCC(=O)Nc1ccc(F)cc1 | 3.2µM | .
Cn1c(=O)c2c(nc(NCCO)n2Cc2ccccc2F)n(C)c1=O | 13µM | 13µM
CCCNC(=O)c1cc(-c2ccc(OC)cc2OC)nc2ccccc12 | . | .
O=C(Nc1cccc(Br)c1)Nc1ccc2c(c1)N(C(=O)c1ccccc1)CC2 | ? | 14µM
COc1ccc(-c2cc(C(=O)O)c3cc(C)c(C)cc3n2)cc1 | . | .
O=C(Nc1ccccc1C(F)(F)F)c1cc2ccccn2n1 | . | .
CCOC(=O)C1=C(Nc2ccccc2)O/C(=C\c2ccc(OC(F)F)cc2OC(F)F)C1=O | 10µM | ?
Cc1ccc(C(=O)N2CCC(c3nc4cc(C(F)(F)F)ccc4s3)CC2)cn1 | ? | 14µM
CN1CCN(c2ccc3cc(S(=O)(=O)N4CCCC4)ccc3n2)CC1 | . | .
SMILES | FMDV FLuc | FMDV Renilla
Cc1nc2cc(NC(C)C(=O)Nc3ccc(Cl)cc3Cl)ccc2o1 (stereo unspecified) | . | .
Cc1nc2cc(-c3ccccc3)nn2c(C)c1CCC(=O)Nc1ccc(F)cc1F | ? | .
COc1ccc(C(=O)Oc2c(C)cc(C(O)(C(F)(F)F)C(F)(F)F)cc2C)cc1 | 10µM | 8.9µM
CCn1nnnc1SCC(=O)c1c(C)c(C)cc(C)c1C | . | .
CCC(=O)N1N=C(c2c(-c3ccccc3)c3cc(Cl)ccc3n(C)c2=O)CC1c1ccco1 (stereo unspecified) | . | .
N#Cc1ccc(Oc2ccccc2Oc2ccc(C#N)c(C#N)c2)cc1C#N | . | .
Cc1cc(C)cc(NC(=O)C2CCN(c3nnc(-n4c(C)ccc4C)s3)CC2)c1 | . | .
CC(Nc1ccc([N+](=O)[O-])c2cnccc12)c1ccc(F)cc1 (stereo unspecified) | ? | 25µM
Cc1cccc(Cn2c(=O)n(-c3ccccc3C)c(=O)c3c2c2cc(C)ccc2n3C)c1 | . | .
O=C(Nc1ccncc1)c1ccc(SC(F)(F)F)cc1 | ? | 20µM
O=C(COc1ccc(Cl)cc1Cl)Nc1ccc2c(c1)CCN2C(=O)c1cccnc1 | . | .
Cc1cc(-c2nnc(CSc3nc4ccc(Cl)cc4[nH]3)o2)c(C)o1 | . | .
Cc1nc(/C=C/C(=O)N2CCN(c3cccc(C(F)(F)F)c3)CC2)cs1 | ? | 20µM
Clc1cccc(Nc2nc3nonc3nc2N2CCCCC2)c1 | ? | 6.3µM
Cc1ccc(CN2C3=NCCCN3c3ccccc32)cc1 | . | .
C/C(CCc1oc2ccc(Br)cc2c1-c1ccc(C)o1)=N\O | . | .
C=CCNc1nc(-c2cc(C)n(-c3c(C)n(C)n(-c4ccccc4)c3=O)c2C)cs1 | . | .
O=C(Nc1cc(C(F)(F)F)ccc1Cl)C1=C(c2ccccc2)S(=O)(=O)CCO1 | . | .
COc1cccc(C(=O)/C(=C/c2ccccn2)c2nc3ccccc3o2)c1 | . | ?
Cn1c(=O)c2c(ncn2Cc2cccc(OCC(F)(F)F)c2)n(C)c1=O | 7.1µM | 4.5µM
CCCn1c(NCc2ccc(C)cc2)nc2c1c(=O)n(C)c(=O)n2C | ? | 28µM
CC(C)c1cnc2c(c1SCC(=O)c1ccc(Cl)cc1)c(=O)n(C)c(=O)n2C | . | 25µM
CCc1c(C)sc(NC(=O)c2cc(-c3ccc(C)cc3C)nc3ccccc23)c1C#N | . | .
CC(C)(C)c1ccc(C(=S)NCCC2=CCCCC2)cc1 | . | .
O=C(Nc1cccc(Cl)c1)c1nc2ccccc2nc1N1CCCC1 | . | .

Bioassay records as filed in PubChem BioAssay.
